# Reference: PubChem BioAssay AID485353 (National Center for Advancing Translational Sciences (NCATS), 2010)
# Among all 330,000 compounds or so, about 610 (0.18%) were called active. About 2% were inconclusive and are not listed. For the sample, actives were picked, then their nearest neighbours and some compounds at random. A number with no mark means an inactive call. Calls come from the whole dose curve.
# Assay: qHTS of Yeast-based Assay for SARS-CoV PLP; note: nearly all actives have a fitted effect of over 55% in size; for activity, positive = growth rescue: 0% is about no effect
# Conditions: S. cerevisiae expressing SARS-CoV PLpro; Potency: growth rescue; series mostly up to 32.9 µM; activity, positive = growth rescue: at the top concentration
# Potency is the fitted concentration of half-maximal effect.
Compound,"activity, positive = growth rescue",Potency
CN(CC(=O)NCCN1CCOCC1)S(=O)(=O)c1ccc(F)cc1,3.57%,
CCCCOc1ccc(NC(=O)[C@@H]2CCCN2C(=O)C2CCN(S(=O)(=O)c3ccc(C)cc3)CC2)cc1,-8.3%,
Cc1nn2c(c1-c1ccccc1)N=C(c1ccco1)CC2c1ccccc1 (configuration not stated),-7.14%,
Cc1ccc(-n2[nH]c(C)c(/C=N/NC(=O)c3cccc([N+](=O)[O-])c3)c2=O)cc1C,,1.26 µM (active)
CN(C)C(=O)N1CCNCC1,0.248%,
CCOC(=O)N1CCN(C(c2cccnc2)c2ccc3cccnc3c2O)CC1 (configuration not stated),,11.2 µM (active)
Cc1ccc(S(=O)Cc2ccc(C(=O)N3CCN(C4CCCCC4)CC3)o2)cc1 (configuration not stated),2.29%,
CC(=N\NC(=O)c1cc(Br)ccc1O)/C(=N/O)C(=O)Nc1ccccc1,-5.47%,
COc1cccc(NC(=O)c2ccccc2N(Cc2ccccc2)S(C)(=O)=O)c1,4.18%,
Nc1ccc(Nc2cc(O)c3ncccc3c2)cc1,4.05%,
CCC(=O)Nc1nc(OC)cc(OC)n1,1.15%,
O=c1[nH]c2ccc(S(=O)(=O)N3CCCC3)cc2[nH]1,1.84%,
COc1cc(C2C(C(=O)OCCC#N)=C(C)NC3=C2S(=O)(=O)c2ccccc23)cc(OC)c1OC (configuration not stated),-1.09%,
COc1ccc(Br)cc1/C=N/NC(=O)c1cccc(S(=O)(=O)N2CCOCC2)c1,0.939%,
CCCCn1c(N)c(N(CC(C)C)C(=O)c2cnc(C)cn2)c(=O)[nH]c1=O,-9.36%,
CCOC(=O)CN1C(=O)N[C@@H](c2ccc(Br)cc2)C(C(C)=O)=C1C,-4.65%,
Nc1ccccc1SC(C[N+](=O)[O-])c1ccccc1 (configuration not stated),-17.8%,
COC(=O)CCc1sc(Nc2ccc(Br)cc2)nc1-c1ccc(OC)cc1,-25.4%,
COC(=O)CCC(=O)N1CCCC(CO)(Cc2ccccc2)C1 (configuration not stated),0.483%,

Compound,"activity, positive = growth rescue",Potency
CC1(C)Cc2nc3sc4c(SCC(=O)NC(c5ccccc5)c5ccccc5)ncnc4c3cc2CO1,0.705%,
COc1ccc(N(CCC#N)S(=O)(=O)c2ccc(Cl)cc2)cc1,6.74%,
CC1(C(=O)OCC(=O)Nc2ncc(Cl)cc2Cl)CC1(Cl)Cl (configuration not stated),-3.29%,
O=c1oc2ccccc2cc1-c1cn(-c2ccccc2)c(=S)[nH]1,-4.67%,
COc1ccc(NC(=O)C2CCC(CNS(=O)(=O)c3csc(C(N)=O)c3)CC2)cc1OC (configuration not stated),2.32%,
Cc1ccc(OCCC(=O)Nc2ccc(S(=O)(=O)Nc3nccs3)cc2)cc1,0.527%,
Cc1c2cnn(-c3ccccc3)c(=O)c2c(C)n1CCCC(=O)N1CCN(C)CC1,-4.01%,
CCOC(=O)C1CCN(S(=O)(=O)c2c(C)noc2C)CC1,-1.04%,
CCc1cccc2c3c([nH]c12)C(CC)(CC(=O)O)OCC3 (configuration not stated),,20 µM (active)
CCc1cccc2c(C#N)cn(CC(=O)N3CCOCC3)c12,-8.07%,
CC(C)N1CCC(=NNc2ccc([N+](=O)[O-])cc2S(=O)(=O)N2CCOCC2)CC1,0.0906%,
Cc1ccc(SCc2c(C(=O)N/N=C/C3CC=CCC3)nnn2-c2nonc2N)cc1 (configuration not stated),0.713%,
COC(=O)C1(C)NC(c2ccc(C)cc2)C2C(=O)N(c3ccc(F)cc3)C(=O)C21 (configuration not stated),5.13%,
COc1ccc(CC(=O)N/N=C/c2cc([N+](=O)[O-])cc(Br)c2O)cc1,-3.04%,
O=C(c1ccco1)N1CCN(CC(=O)N(C2CCCCC2)C2CCS(=O)(=O)C2)CC1 (configuration not stated),0.872%,
Cc1ccc(S(=O)(=O)N2[C@@H](c3cccc(Cl)c3)C(C(=O)O)=CC[C@H]2c2ccc(Cl)c(Cl)c2)cc1,-2.2%,
N#Cc1ccc(C2=CC(=O)C[C@H](c3ccc(Cl)cc3)C2)cc1,6.11%,
Cc1cc(OC(=O)c2ccccc2Cl)ccc1N1C(=O)CCC1=O,-1.19%,
